Screening data (PubChem)
miR-122 inh: activators of miR-122 sensor in Huh7 cells; 340,000 compounds, 0.14% hits; Huh7 psiCHECK-miR122 Renilla luciferase sensor, 48 h; activation, % at 12.5 µM;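 active = mean activation of 30% or more, with every replicate also reaching 30%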;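 also: 0% = median of neutral control wells and 100% = median of positive control wells; higher luciferase signal means stronger suppression of miR-122 activity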
Starred values were filed as active, the others as inactive. Only a selection was taken, and hits are over-represented in it overall.

SMILES | miR-122 inh
COc1cccc(NC(=O)N(C)C[C@@H]2Oc3cc(-c4cccc(C(=O)N(C)C)c4)ccc3S(=O)(=O)N([C@@H](C)CO)C[C@H]2C)c1 | -1
C[C@H](CO)N1C[C@H](C)[C@H](CN(C)C(=O)Cc2ccccc2)Oc2ncc(C#CC3(O)CCCC3)cc2C1=O | 4
C[C@@H]1CCCCO[C@@H](CN(C)CC2CCCCC2)[C@H](C)CN([C@@H](C)CO)C(=O)c2cc(NC(=O)Nc3cccc4ccccc34)ccc2O1 | 31*
CN1/C(=C/C=C/c2n(C)c3cc([N+](=O)[O-])c([N+](=O)[O-])cc3[n+]2C)C(C)(C)c2ccccc21 | 38*
CCC(=O)Nc1ccc2c(c1)OC[C@H](C)NC[C@H](C)[C@H](OC)CN(C)C2=O | -1
C[C@@H]1CN([C@@H](C)CO)C(=O)c2cc(C#Cc3ccccc3)cnc2O[C@@H]1CN(C)C(=O)c1ccccn1 | 2
CC(C)CC#Cc1cnc2c(c1)C(=O)N([C@H](C)CO)C[C@@H](C)[C@H](CN(C)C(=O)Nc1ccccc1F)O2 | -14
C[C@H](CO)N1C[C@H](C)[C@@H](CN(C)C(=O)Nc2cccc(F)c2)Oc2cc(/C=C/c3ccccc3)ccc2S1(=O)=O | -16
Cc1ccc(-c2ccc3c(c2)O[C@H](CN(C)Cc2cccc(C(=O)O)c2)[C@H](C)CN([C@H](C)CO)S3(=O)=O)cc1 | -16
C[C@H](CO)N1C[C@H](C)[C@@H](CN(C)C(=O)C2CCCCC2)Oc2ncc(C3=CCCC3)cc2C1=O | 2
CC(C)CC#Cc1cnc2c(c1)C(=O)N([C@H](C)CO)C[C@H](C)[C@H](CN(C)S(=O)(=O)c1ccccc1)O2 | 10
CCN(CC)CCNC(=O)c1ccc(NC(=O)c2cn(-c3ccc(F)cc3)nc2-c2cccc(OC)c2)cc1 | 68*
COc1ccc(-c2c(C(C)=O)c(C)nc3sc4c(c23)NC(c2ccccc2)NC4=O)cc1 (stereo not drawn) | 36*
CC(C)C#Cc1ccc2c(c1)O[C@@H](CN(C)Cc1ccncc1)[C@H](C)CN([C@H](C)CO)S2(=O)=O | -3
Cc1noc(C)c1NC(=O)N(C)C[C@H]1Oc2cc(C#CCC(C)C)ccc2S(=O)(=O)N([C@H](C)CO)C[C@H]1C | -45
CCCC#Cc1cnc2c(c1)C(=O)N([C@@H](C)CO)C[C@H](C)[C@@H](CN(C)C(=O)Cc1ccccc1)O2 | -6
CC(=O)N(C)C[C@@H]1Oc2cc(C#C[C@H](C)O)ccc2S(=O)(=O)N([C@@H](C)CO)C[C@@H]1C | -1
C[C@@H]1CN([C@H](C)CO)C(=O)c2cc(C3=CCCCC3)cnc2O[C@H]1CN(C)Cc1ccccc1C(=O)O | -16
CCC(=O)N(C)C[C@@H]1Oc2cc(C#Cc3cccnc3)ccc2S(=O)(=O)N([C@@H](C)CO)C[C@@H]1C | 4
C[C@@H]1CN([C@H](C)CO)S(=O)(=O)c2ccc(C#C[C@@H](C)O)cc2O[C@@H]1CN(C)Cc1cccnc1 | -3
Cc1nn(C)cc1NC(=O)C[C@H]1CC[C@@H]2[C@H](COc3ccc(NC(=O)Nc4cccc(Cl)c4)cc3C(=O)N2C)O1 | 69*
COC1=CC(=O)C=C(OC)C1=O | 57*
CCC1=Nc2cc(C(=O)NCc3ccco3)ccc2Sc2ccc(C)cc21 | -119
C[C@H]1CN([C@@H](C)CO)S(=O)(=O)c2ccc(C#Cc3ccccn3)cc2O[C@H]1CN(C)Cc1cccc(F)c1 | 1
COc1cccc(-c2ccc3c(c2)O[C@@H](CN(C)CC2CC2)[C@@H](C)CN([C@H](C)CO)S3(=O)=O)c1 | 5
SMILES | miR-122 inh
CC(C)C#Cc1cnc2c(c1)C(=O)N([C@@H](C)CO)C[C@@H](C)[C@@H](CN(C)Cc1ccccn1)O2 | 7
C[C@H]1CN([C@@H](C)CO)C(=O)c2cc(C3=CCCCC3)cnc2O[C@H]1CN(C)Cc1ccccc1C(=O)O | -1
C[C@H]1CN([C@@H](C)CO)S(=O)(=O)c2ccc(C#Cc3ccncc3)cc2O[C@H]1CN(C)C(=O)C1CCCCC1 | -42
C[C@H]1CN([C@@H](C)CO)C(=O)c2cc(-c3ccc(C(=O)N(C)C)cc3)cnc2O[C@H]1CN(C)C(=O)c1cccnc1 | 6
CN1C(=O)c2cc(NC(=O)NCc3ccccc3)ccc2OC[C@@H]2O[C@@H](CC(=O)NCC3CCCCC3)CC[C@@H]21 | -120
CN1[C@@H](CO)[C@@H]2c3ccccc3N(C(=O)Nc3cc(F)ccc3F)C[C@@H]21 | 33*
C[C@H](CO)N1C[C@H](C)[C@@H](CN(C)Cc2cccnc2)Oc2cc(C#C[C@@H](C)O)ccc2S1(=O)=O | -1
CC(C)C#Cc1ccc2c(c1)O[C@@H](CN(C)C(=O)CC1CC1)[C@H](C)CN([C@H](C)CO)S2(=O)=O | 3
CC(=O)N1[C@H](CNC(=O)C2CC2)[C@@H](c2ccc(-c3ccccc3)cc2)[C@@H]1CO | -200
C/C=C/c1ccc2c(c1)O[C@@H](CN(C)S(C)(=O)=O)[C@H](C)CN([C@@H](C)CO)S2(=O)=O | -9
C[C@H](CO)N1C[C@H](C)[C@H](CN(C)Cc2ccc(C(=O)Nc3ccccc3N)cc2)Oc2ccc(NC(=O)Nc3cccc4ccccc34)cc2CC1=O | -96
CCNC(=O)C[C@@H]1CC[C@@H]2[C@@H](COc3ccc(NC(=O)C4CCCCC4)cc3C(=O)N2C)O1 | 33*
COc1ccc(C(=O)Nc2ccc3c(c2)OC[C@H](C)N(C)C[C@@H](C)[C@@H](OC)CN(C)C3=O)cc1 | 0
CCCNC(=O)N(C)C[C@@H]1Oc2cc(Br)ccc2S(=O)(=O)N([C@H](C)CO)C[C@H]1C | 4
C[C@H]1CN([C@@H](C)CO)C(=O)c2cccc(NC(=O)Nc3ccccc3)c2O[C@@H]1CN(C)Cc1ccc(C(=O)Nc2ccccc2N)cc1 | -153
C[C@@H]1CN([C@H](C)CO)C(=O)c2cc(-c3ccc(F)cc3)cnc2O[C@H]1CN(C)Cc1ccccn1 | 3
CCc1ccc(-c2cc(C(=O)NCc3ccccn3)c3ccccc3n2)cc1 | -148
Cc1ccc(S(=O)(=O)N(C)C[C@@H]2Oc3ccc(NC(=O)Nc4ccc5c(c4)OCO5)cc3CC(=O)N([C@@H](C)CO)C[C@@H]2C)cc1 | -113
O=C(Nc1ccccc1F)N1[C@H](CO)[C@@H]2c3ccccc3NC[C@@H]21 | 42*
C[C@H]1CN([C@@H](C)CO)C(=O)c2cc(C#Cc3cccc(F)c3)cnc2O[C@H]1CN(C)CC1CCOCC1 | -2
C[C@@H]1CN([C@@H](C)CO)C(=O)c2cc(C#CCC3CCCC3)cnc2O[C@H]1CN(C)C(=O)CC1CC1 | 0
CO[C@H]1CN(C)C(=O)c2ccc(NC(=O)Nc3cccc(F)c3)cc2OC[C@@H](C)N(C)C[C@H]1C | -2
COc1ccccc1CNc1nc(NCC2CC2)nc2ccsc12 | 43*
Cc1noc(C)c1NC(=O)N(C)C[C@H]1Oc2ncc(C#CCC(C)C)cc2C(=O)N([C@H](C)CO)C[C@H]1C | 1
COc1cccc(-c2cnc3c(c2)C(=O)N([C@H](C)CO)C[C@H](C)[C@H](CN(C)C(=O)Nc2ccccc2F)O3)c1 | 2
CCCN1C[C@H](C)[C@H](OC)CN(C)C(=O)c2ccc(NS(C)(=O)=O)cc2OC[C@H]1C | -3
CC(=O)N(C)C[C@@H]1Oc2cc(C#CC3CCCCC3)ccc2S(=O)(=O)N([C@H](C)CO)C[C@@H]1C | 1
